Where two headings read alike, the source gives them in different places.
Assays:
PRKAA2 = settings: read-out: apparent Kd, n = 1
PRKD2 = settings: read-out: apparent Kd, n = 1

## Lestaurtinib
PRKAA2; compound concentrations:100 nM and 1000 nM (sheet 'Lestaurtinib' of Supplementary Table 1),run:Lestaurtinib_02795_R2,Plate:MR022
  potency estimated from few doses: 783 nM
PRKAA2; compound concentrations:100 nM and 1000 nM (sheet 'Lestaurtinib' of Supplementary Table 1),run:Lestaurtinib_02795_R3,Plate:MR022
  potency estimated from few doses: 860 nM
PRKAA2; compound concentrations:100 nM and 1000 nM (sheet 'Lestaurtinib' of Supplementary Table 1),run:Lestaurtinib_02802_R1,Plate:MR029
  potency estimated from few doses: 713 nM
PRKAA2; compound concentrations:100 nM and 1000 nM (sheet 'Lestaurtinib' of Supplementary Table 1),run:Lestaurtinib_02802_R2,Plate:MR029
  potency estimated from few doses: 472 nM
PRKAA2; compound concentrations:100 nM and 1000 nM (sheet 'Lestaurtinib' of Supplementary Table 1),run:Lestaurtinib_02802_R3,Plate:MR029
  potency estimated from few doses: 74.9 nM
PRKAA2; compound concentrations:100 nM and 1000 nM (sheet 'Lestaurtinib' of Supplementary Table 1),run:Lestaurtinib_02896_R2,Plate:MR030
  potency estimated from few doses: 1800 nM
PRKAA2; compound concentrations:100 nM and 1000 nM (sheet 'Lestaurtinib' of Supplementary Table 1),run:Lestaurtinib_02896_R3,Plate:MR030
  potency estimated from few doses: 761 nM
PRKAA2; compound concentrations:100 nM and 1000 nM (sheet 'Lestaurtinib' of Supplementary Table 1),run:Lestaurtinib_03172_R1,Plate:MR031
  potency estimated from few doses: 796 nM
PRKAA2; compound concentrations:100 nM and 1000 nM (sheet 'Lestaurtinib' of Supplementary Table 1),run:Lestaurtinib_03172_R2,Plate:MR031
  potency estimated from few doses: 564 nM
PRKAA2; compound concentrations:100 nM and 1000 nM (sheet 'Lestaurtinib' of Supplementary Table 1),run:Lestaurtinib_03172_R3,Plate:MR031
  potency estimated from few doses: 696 nM
PRKAA2; compound concentrations:100 nM and 1000 nM (sheet 'Lestaurtinib' of Supplementary Table 1),run:Lestaurtinib_03252_R1,Plate:MR032
  potency estimated from few doses: 1210 nM
PRKAA2; compound concentrations:100 nM and 1000 nM (sheet 'Lestaurtinib' of Supplementary Table 1),run:Lestaurtinib_03252_R2,Plate:MR032
  potency estimated from few doses: 26.1 nM
PRKD2; compound concentrations:100 nM and 1000 nM (sheet 'Lestaurtinib' of Supplementary Table 1),run:Lestaurtinib_02339_R1,Plate:MR001
  potency estimated from few doses: 41.6 nM
PRKD2; compound concentrations:100 nM and 1000 nM (sheet 'Lestaurtinib' of Supplementary Table 1),run:Lestaurtinib_02339_R3,Plate:MR001
  potency estimated from few doses: 39.3 nM
PRKD2; compound concentrations:100 nM and 1000 nM (sheet 'Lestaurtinib' of Supplementary Table 1),run:Lestaurtinib_02364_R3,Plate:MR002
  potency estimated from few doses: 45.4 nM
PRKD2; compound concentrations:100 nM and 1000 nM (sheet 'Lestaurtinib' of Supplementary Table 1),run:Lestaurtinib_02367_R2,Plate:MR003
  potency estimated from few doses: 43.5 nM
PRKD2; compound concentrations:100 nM and 1000 nM (sheet 'Lestaurtinib' of Supplementary Table 1),run:Lestaurtinib_02367_R3,Plate:MR003
  potency estimated from few doses: 44.3 nM
PRKD2; compound concentrations:100 nM and 1000 nM (sheet 'Lestaurtinib' of Supplementary Table 1),run:Lestaurtinib_02381_R1,Plate:MR004
  potency estimated from few doses: 50.1 nM
PRKD2; compound concentrations:100 nM and 1000 nM (sheet 'Lestaurtinib' of Supplementary Table 1),run:Lestaurtinib_02381_R2,Plate:MR004
  potency estimated from few doses: 54.4 nM
PRKD2; compound concentrations:100 nM and 1000 nM (sheet 'Lestaurtinib' of Supplementary Table 1),run:Lestaurtinib_02381_R3,Plate:MR004
  potency estimated from few doses: 41.5 nM
PRKD2; compound concentrations:100 nM and 1000 nM (sheet 'Lestaurtinib' of Supplementary Table 1),run:Lestaurtinib_02407_R2,Plate:MR005
  potency estimated from few doses: 51.1 nM
PRKD2; compound concentrations:100 nM and 1000 nM (sheet 'Lestaurtinib' of Supplementary Table 1),run:Lestaurtinib_02407_R3,Plate:MR005
  potency estimated from few doses: 45.8 nM
PRKD2; compound concentrations:100 nM and 1000 nM (sheet 'Lestaurtinib' of Supplementary Table 1),run:Lestaurtinib_02422_R1,Plate:MR006
  potency estimated from few doses: 40.9 nM
PRKD2; compound concentrations:100 nM and 1000 nM (sheet 'Lestaurtinib' of Supplementary Table 1),run:Lestaurtinib_02422_R2,Plate:MR006
  potency estimated from few doses: 24 nM
PRKD2; compound concentrations:100 nM and 1000 nM (sheet 'Lestaurtinib' of Supplementary Table 1),run:Lestaurtinib_02422_R3,Plate:MR006
  potency estimated from few doses: 41 nM
PRKD2; compound concentrations:100 nM and 1000 nM (sheet 'Lestaurtinib' of Supplementary Table 1),run:Lestaurtinib_02437_R1,Plate:MR007
  potency estimated from few doses: 45.2 nM
PRKD2; compound concentrations:100 nM and 1000 nM (sheet 'Lestaurtinib' of Supplementary Table 1),run:Lestaurtinib_02437_R2,Plate:MR007
  potency estimated from few doses: 74.6 nM
PRKD2; compound concentrations:100 nM and 1000 nM (sheet 'Lestaurtinib' of Supplementary Table 1),run:Lestaurtinib_02437_R3,Plate:MR007
  potency estimated from few doses: 3.14 nM
PRKD2; compound concentrations:100 nM and 1000 nM (sheet 'Lestaurtinib' of Supplementary Table 1),run:Lestaurtinib_02438_R1,Plate:MR008
  potency estimated from few doses: 45.4 nM
PRKD2; compound concentrations:100 nM and 1000 nM (sheet 'Lestaurtinib' of Supplementary Table 1),run:Lestaurtinib_02438_R2,Plate:MR008
  potency estimated from few doses: 51 nM
PRKD2; compound concentrations:100 nM and 1000 nM (sheet 'Lestaurtinib' of Supplementary Table 1),run:Lestaurtinib_02438_R3,Plate:MR008
  potency estimated from few doses: 31.7 nM
PRKD2; compound concentrations:100 nM and 1000 nM (sheet 'Lestaurtinib' of Supplementary Table 1),run:Lestaurtinib_02443_R2,Plate:MR009
  potency estimated from few doses: 43.2 nM
PRKD2; compound concentrations:100 nM and 1000 nM (sheet 'Lestaurtinib' of Supplementary Table 1),run:Lestaurtinib_02473_R3,Plate:MR010
  potency estimated from few doses: 38.9 nM
PRKD2; compound concentrations:100 nM and 1000 nM (sheet 'Lestaurtinib' of Supplementary Table 1),run:Lestaurtinib_02482_R2,Plate:MR011
  potency estimated from few doses: 50.4 nM
PRKD2; compound concentrations:100 nM and 1000 nM (sheet 'Lestaurtinib' of Supplementary Table 1),run:Lestaurtinib_02482_R3,Plate:MR011
  potency estimated from few doses: 42.2 nM
PRKD2; compound concentrations:100 nM and 1000 nM (sheet 'Lestaurtinib' of Supplementary Table 1),run:Lestaurtinib_02487_R2,Plate:MR012
  potency estimated from few doses: 40.1 nM
PRKD2; compound concentrations:100 nM and 1000 nM (sheet 'Lestaurtinib' of Supplementary Table 1),run:Lestaurtinib_02487_R3,Plate:MR012
  potency estimated from few doses: 67.4 nM
PRKD2; compound concentrations:100 nM and 1000 nM (sheet 'Lestaurtinib' of Supplementary Table 1),run:Lestaurtinib_02496_R1,Plate:MR013
  potency estimated from few doses: 47.4 nM
PRKD2; compound concentrations:100 nM and 1000 nM (sheet 'Lestaurtinib' of Supplementary Table 1),run:Lestaurtinib_02496_R2,Plate:MR013
  potency estimated from few doses: 58.1 nM
PRKD2; compound concentrations:100 nM and 1000 nM (sheet 'Lestaurtinib' of Supplementary Table 1),run:Lestaurtinib_02496_R3,Plate:MR013
  potency estimated from few doses: 50.5 nM
PRKD2; compound concentrations:100 nM and 1000 nM (sheet 'Lestaurtinib' of Supplementary Table 1),run:Lestaurtinib_02566_R1,Plate:MR014
  potency estimated from few doses: 67.2 nM
PRKD2; compound concentrations:100 nM and 1000 nM (sheet 'Lestaurtinib' of Supplementary Table 1),run:Lestaurtinib_02566_R2,Plate:MR014
  potency estimated from few doses: 39.4 nM
PRKD2; compound concentrations:100 nM and 1000 nM (sheet 'Lestaurtinib' of Supplementary Table 1),run:Lestaurtinib_02566_R3,Plate:MR014
  potency estimated from few doses: 46.5 nM
PRKD2; compound concentrations:100 nM and 1000 nM (sheet 'Lestaurtinib' of Supplementary Table 1),run:Lestaurtinib_02572_R1,Plate:MR015
  potency estimated from few doses: 38.1 nM
PRKD2; compound concentrations:100 nM and 1000 nM (sheet 'Lestaurtinib' of Supplementary Table 1),run:Lestaurtinib_02572_R2,Plate:MR015
  potency estimated from few doses: 52 nM
PRKD2; compound concentrations:100 nM and 1000 nM (sheet 'Lestaurtinib' of Supplementary Table 1),run:Lestaurtinib_02572_R3,Plate:MR015
  potency estimated from few doses: 82.5 nM
PRKD2; compound concentrations:100 nM and 1000 nM (sheet 'Lestaurtinib' of Supplementary Table 1),run:Lestaurtinib_02577_R3,Plate:MR016
  potency estimated from few doses: 35.8 nM

— PMC11062922 (Nature Chemical Biology, 2023)
